Rows were chosen to be rich in hits. Some 11% of all compounds tested hit in one or more screens of this group.
hNpr1 antagonist = blocks ANP-stimulated signaling of human Npr1 receptor. P16066. Potency, µM (series often up to 46.3 µM), usual class: inhibitors. HEK293 hNpr1 GloSensor cGMP, ANP-stimulated luminescence. AID 1347048. hit rate 1.6% among 76,000; calls by dose curve; also: nearly all actives have a fitted effect of over 60% in size
Target sequence (P16066 whole entry, looked up): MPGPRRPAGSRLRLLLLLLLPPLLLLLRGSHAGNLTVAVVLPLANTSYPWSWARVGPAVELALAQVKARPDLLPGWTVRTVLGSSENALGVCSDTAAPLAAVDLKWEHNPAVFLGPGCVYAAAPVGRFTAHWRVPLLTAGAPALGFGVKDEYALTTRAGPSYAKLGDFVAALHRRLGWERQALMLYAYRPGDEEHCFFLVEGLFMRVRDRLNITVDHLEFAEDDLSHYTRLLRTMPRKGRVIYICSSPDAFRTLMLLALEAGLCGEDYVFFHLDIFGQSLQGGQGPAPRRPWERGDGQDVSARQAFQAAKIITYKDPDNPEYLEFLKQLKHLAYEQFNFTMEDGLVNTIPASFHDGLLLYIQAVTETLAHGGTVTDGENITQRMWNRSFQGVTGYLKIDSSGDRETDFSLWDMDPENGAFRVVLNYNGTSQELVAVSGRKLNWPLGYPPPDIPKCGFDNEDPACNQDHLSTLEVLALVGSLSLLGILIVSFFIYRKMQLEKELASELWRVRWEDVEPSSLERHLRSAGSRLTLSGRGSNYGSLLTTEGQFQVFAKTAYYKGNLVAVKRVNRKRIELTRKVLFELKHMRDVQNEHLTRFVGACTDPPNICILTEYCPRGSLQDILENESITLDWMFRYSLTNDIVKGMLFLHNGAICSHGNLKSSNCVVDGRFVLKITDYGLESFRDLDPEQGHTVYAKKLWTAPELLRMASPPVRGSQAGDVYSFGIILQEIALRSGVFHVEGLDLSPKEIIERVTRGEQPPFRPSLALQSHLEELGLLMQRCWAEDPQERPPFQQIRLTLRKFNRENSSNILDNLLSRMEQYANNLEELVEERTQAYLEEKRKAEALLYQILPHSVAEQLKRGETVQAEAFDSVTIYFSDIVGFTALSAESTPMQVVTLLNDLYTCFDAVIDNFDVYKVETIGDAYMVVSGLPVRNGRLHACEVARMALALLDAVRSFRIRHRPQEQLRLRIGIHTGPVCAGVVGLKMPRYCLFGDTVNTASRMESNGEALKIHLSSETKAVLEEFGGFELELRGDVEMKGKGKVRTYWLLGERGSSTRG
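HEK293 cells stably expressing human Npr1 and cGMP GloSensor pGS-40F, loaded 2 h with 2% GloSensor reagent, given compound 30 min at room temperature. Luminescence read before and 20 min after 0.1 nM hNppA.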
HEK cytotox = HEK 293 cell cytotoxicity; HEK 293 viability, ATP luminescence (CellTiter-Glo), 48-72 h; Potency, µM (titrated, usually from 115 µM), usual class: inhibitors; hit rate 6.6% among 94,000; AID 1345083; also: nearly all actives have a fitted effect of over 60% in size
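HEK 293 cells seeded at 250 cells/well were exposed to compound for 48 or 72 hr at 37 degree Celsius. Viability taken as ATP content by CellTiter-Glo luminescence.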
Luciferase inh = Photinus pyralis luciferase inhibition. P08659. purified P. pyralis luciferase, luminescence, biochemical. Potency, µM (titrated, usually from 115 µM), most hits filed as inhibitors. hit rate 2.5% among 76,000. AID 1347043; also: nearly all actives have a fitted effect of over 65% in size
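Cell-free enzyme assay, 10nM P. pyralis luciferase, luciferin and ATP each at 10uM. Inhibition profiled over a 6-point titration, read as luminescence.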
3T3 cytotox = NIH 3T3 cell cytotoxicity. hit rate 4.3% among 94,000. NIH 3T3 viability, CellTiter-Glo ATP luminescence, 48-72 h. Potency, µM (doses to about 96.7 µM), hits mostly inhibitors; also: nearly all actives have a fitted effect of over 55% in size
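Luminescent ATP readout (CellTiter-Glo, 10 min RT) after 48 or 72 hr compound exposure of NIH 3T3 cells seeded at 400 cells/well in 1536-well format; quantitative HTS.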
Each line names hits and unclear results; the compound was inactive in the other large screens. Unless noted, calls follow the shape of the dose curve; as a rule, active = well fitted curve in the direction sought with a large enough effect; inconclusive = small, poorly fitted or top-dose-only effect, or another doubt; inactive = no such curve, though single readings can be large; an effect the other way counts as inactive or inconclusive.

Cn1ncc2c(C(=O)NCCc3ccccn3)cc(-c3cccc(C(F)(F)F)c3)nc21	HEK cytotox 32µM, 3T3 cytotox inconclusive (no result: hNpr1 antagonist, Luciferase inh)
COc1ccc(CN2C(=O)[C@@H]3C[C@@H](CN3CC3CC3)Oc3ccccc32)cc1	HEK cytotox inconclusive, 3T3 cytotox 79.4µM
COC(=O)[C@@H]1Cc2c[nH]c3cccc(c23)[C@H](CC(C)C)N1	HEK cytotox inconclusive
Cc1ccc2c(n1)O[C@@H](COCc1ccccc1)CN(Cc1ccc3c(c1)OCO3)C2=O	HEK cytotox inconclusive, 3T3 cytotox 13µM (no result: hNpr1 antagonist, Luciferase inh)
COc1ccc(-c2ccc(C(=O)N3CCC(NC(=O)N4CCOCC4)CC3)cc2)nn1	none (no result: hNpr1 antagonist, Luciferase inh)
COc1ccnc(-c2nnc3ccc(N4CCN(C(=O)c5ccco5)CC4)nn23)c1	3T3 cytotox inconclusive
O=Cc1cccc(N2CCN([S+](=O)([O-])C3CC3)CC2=O)c1	none (no result: hNpr1 antagonist, Luciferase inh)
CC(C)CNC(=O)c1ccc2c(c1)C1(CCCN(CC3CC3)C1)CN2C (stereo not drawn)	HEK cytotox inconclusive
O=C(C1CCN(c2nccc(Nc3ccccc3Cl)n2)CC1)N1CCN(Cc2ccccc2)CC1	HEK cytotox inconclusive, 3T3 cytotox 32µM (no result: hNpr1 antagonist, Luciferase inh)
CC(C)CNC(=O)c1ccc2oc(-c3ccnc(Cl)c3)nc2c1	HEK cytotox 89µM, 3T3 cytotox inconclusive (no result: hNpr1 antagonist, Luciferase inh)
O=C1c2cnc(-c3ccccc3)nc2OCCN1Cc1ccc(F)cc1F	HEK cytotox 112µM
Cc1cccc(NC(=O)c2ccc(CN3C(=O)NC4(CCOCC4)C3=O)cc2)c1	HEK cytotox inconclusive, Luciferase inh inconclusive
CCC(=O)N1CCc2c(C(=O)N3CCN(c4cccc(OC)c4)CC3)cccc21	HEK cytotox inconclusive
Cc1cc(C)c(CN2CCC(n3cc(C(C)(C)N)nn3)CC2)c(C)c1	HEK cytotox inconclusive, 3T3 cytotox 79µM
Fc1ccccc1CN1CCOC[C@H]1c1ncc(-c2ccc(Cl)s2)[nH]1	hNpr1 antagonist inconclusive, HEK cytotox inconclusive, 3T3 cytotox 89µM
COc1ccccc1-c1cccc(C(=O)N2CCN(C(=O)c3ccccc3F)CC2)c1	HEK cytotox 89.1µM (no result: hNpr1 antagonist, Luciferase inh)
Cc1ccc2c(n1)O[C@@H](COCc1ccccc1)CN(Cc1cccs1)C2=O	HEK cytotox 32µM, 3T3 cytotox 25µM (no result: hNpr1 antagonist, Luciferase inh)
CCOC(=O)C1(Cc2ccccc2F)CCCN(C(=O)CCc2c[nH]c3ccccc23)C1 (stereo not drawn)	hNpr1 antagonist inconclusive, HEK cytotox 35µM, 3T3 cytotox inconclusive
C=CCN1C[C@@H]2C[C@@H](C(=O)NC)N(C(=O)CCCCC)c3cccc(c32)[S+]1(=O)[O-]	3T3 cytotox inconclusive (no result: hNpr1 antagonist, Luciferase inh)
COc1ccccc1Nc1ccnc(N2CCCC(C(=O)N3CCOCC3)C2)n1 (stereo not drawn)	HEK cytotox inconclusive (no result: hNpr1 antagonist, Luciferase inh)
COc1ccc(C2Cn3cnc(-c4nc(-c5cccs5)no4)c3CO2)cc1 (stereo not drawn)	hNpr1 antagonist inconclusive, HEK cytotox inconclusive, Luciferase inh 25µM, 3T3 cytotox inconclusive
COc1ccc(-c2cc(N3CCCC(NC(=O)c4cc(C)cc(C)c4)C3)n[nH]2)cc1 (stereo not drawn)	HEK cytotox 45µM, Luciferase inh inconclusive, 3T3 cytotox 40µM
COc1ccccc1-c1[nH]nc2ncc(C(=O)NCC3CCOCC3)nc12	3T3 cytotox 40µM
COc1ccc(C2(C(=O)NCc3cccc(N)c3)CCOCC2)cc1	none (no result: hNpr1 antagonist, Luciferase inh)
O=C(N1CCC2(CC1)CC(N(Cc1ccccc1)C1CC1)CCO2)C1(c2ccccc2)CC1 (stereo not drawn)	hNpr1 antagonist inconclusive, HEK cytotox 39.8µM, 3T3 cytotox 44.7µM
O=C(C1CN(c2ccccc2)C(=O)N1)N1CCC(Cc2ccccc2)CC1 (stereo not drawn)	HEK cytotox inconclusive, 3T3 cytotox inconclusive
CN(Cc1ccccc1)[C@@H]1C[C@@H]2COCC[C@]2(c2ccccc2)C1	HEK cytotox inconclusive (no result: hNpr1 antagonist, Luciferase inh)
C#CCNC(=O)c1nc2cccnc2n(CC(C)C)c1=O	none (no result: hNpr1 antagonist, Luciferase inh)
Cc1nc(-c2cccc(Cl)c2)n(CC(=O)Nc2ccccc2)c(=O)c1CCO	HEK cytotox 45µM, 3T3 cytotox inconclusive
CCn1cc(CN(C)C(=O)c2cc(-c3ccc(OC)cc3)cn2CC)c(C)n1	hNpr1 antagonist inconclusive, HEK cytotox 35µM, Luciferase inh 40µM, 3T3 cytotox inconclusive
CC(C)C(=O)N1CCC(CCOc2ccccc2F)C1 (stereo not drawn)	HEK cytotox inconclusive, 3T3 cytotox inconclusive
CC(=O)N(C)CCc1noc(C2CN(C(=O)COc3ccccc3)C2)n1	none
CCN(CC)C(=O)c1csc(-c2cccc(OC(C)C)c2)n1	hNpr1 antagonist inconclusive, HEK cytotox 39.8µM, 3T3 cytotox inconclusive
Cc1ccc(-c2nnc([C@H]3CCN(c4ncccn4)C3)o2)cc1	HEK cytotox inconclusive
COCCNC(=O)[C@H]1C[C@H](Oc2ccccc2)CN1Cc1cn(C)c2ccccc12	HEK cytotox 40µM
O=C(NCC1CC1)c1cccc(OC2CN(Cc3ccc(F)cc3Cl)C2)c1	hNpr1 antagonist inconclusive, HEK cytotox inconclusive, 3T3 cytotox 40µM
CC1=C[C@@H](CNC(=O)CCC(=O)O)[C@H](C(C)C)C[C@H]1Cc1nc2ccncc2[nH]1	none
COc1ccc(-c2cc(C(=O)N3CCOCC3)c3cnn(C)c3n2)cc1	none (no result: hNpr1 antagonist, Luciferase inh)
O=C(NCCc1ccncc1)c1cccc2c1CCN2C(=O)Nc1ccc(F)cc1	hNpr1 antagonist 3.5µM, HEK cytotox inconclusive, Luciferase inh 0.25µM, 3T3 cytotox inconclusive
O=C(NCc1ccco1)C1CCN(C(=O)c2ncn3c2COC(c2ccc(F)cc2)C3)CC1 (stereo not drawn)	Luciferase inh 22µM
COc1cccc(C(=O)NC2CCN(c3cc(-c4ccc(Cl)cc4)[nH]n3)C2)c1 (stereo not drawn)	HEK cytotox inconclusive, 3T3 cytotox inconclusive
CCN1CC(c2ccccc2)CC2(CCN(c3cc(N)ncn3)CC2)C1 (stereo not drawn)	HEK cytotox inconclusive, 3T3 cytotox inconclusive
CC(C)c1cccc(NC(=O)c2cc3n(n2)CC(c2ccc(Cl)cc2)OC3)c1 (stereo not drawn)	HEK cytotox inconclusive
CCCc1cc(C(=O)N2CCCC(Cc3ccccc3F)(C(=O)OCC)C2)n(C)n1 (stereo not drawn)	HEK cytotox 18µM, 3T3 cytotox inconclusive
COc1ccc(-c2nnc([C@H]3CCN(S(=O)(=O)Cc4ccccc4)C3)o2)cc1	HEK cytotox inconclusive, Luciferase inh 50µM, 3T3 cytotox inconclusive
COc1cccc(S(=O)(=O)N2CC(n3cc(C(=O)NCC4CC4)nn3)C2)c1	none
O=C(NC1CCN(c2nccc(Nc3ccccc3Cl)n2)CC1)c1ccccc1	HEK cytotox 40µM, 3T3 cytotox inconclusive (no result: hNpr1 antagonist, Luciferase inh)
Cn1ncc2c(-c3ccc(Cl)cc3Cl)cc(C(=O)N3CCN(c4ncccn4)CC3)nc21	HEK cytotox 32µM, 3T3 cytotox 45µM (no result: hNpr1 antagonist, Luciferase inh)

Screens deposited in PubChem by National Center for Advancing Translational Sciences (NCATS).
